Screening data: PubChem BioAssay, The Scripps Research Institute Molecular Screening Center
This is a sample that favours compounds with a hit; in the whole collection about 2.5% have one here.
ULK1 inh: human ULK1 kinase inhibition, primary screen; O75385; inhibition, % at 5.96 µM; AID 1259251; 30,000 compounds, 1.9% hits; AlphaScreen Atg13 phosphorylation by ULK1, luminescence; in the data active = inhibition above about 43%
Target sequence (O75385 whole entry, looked up): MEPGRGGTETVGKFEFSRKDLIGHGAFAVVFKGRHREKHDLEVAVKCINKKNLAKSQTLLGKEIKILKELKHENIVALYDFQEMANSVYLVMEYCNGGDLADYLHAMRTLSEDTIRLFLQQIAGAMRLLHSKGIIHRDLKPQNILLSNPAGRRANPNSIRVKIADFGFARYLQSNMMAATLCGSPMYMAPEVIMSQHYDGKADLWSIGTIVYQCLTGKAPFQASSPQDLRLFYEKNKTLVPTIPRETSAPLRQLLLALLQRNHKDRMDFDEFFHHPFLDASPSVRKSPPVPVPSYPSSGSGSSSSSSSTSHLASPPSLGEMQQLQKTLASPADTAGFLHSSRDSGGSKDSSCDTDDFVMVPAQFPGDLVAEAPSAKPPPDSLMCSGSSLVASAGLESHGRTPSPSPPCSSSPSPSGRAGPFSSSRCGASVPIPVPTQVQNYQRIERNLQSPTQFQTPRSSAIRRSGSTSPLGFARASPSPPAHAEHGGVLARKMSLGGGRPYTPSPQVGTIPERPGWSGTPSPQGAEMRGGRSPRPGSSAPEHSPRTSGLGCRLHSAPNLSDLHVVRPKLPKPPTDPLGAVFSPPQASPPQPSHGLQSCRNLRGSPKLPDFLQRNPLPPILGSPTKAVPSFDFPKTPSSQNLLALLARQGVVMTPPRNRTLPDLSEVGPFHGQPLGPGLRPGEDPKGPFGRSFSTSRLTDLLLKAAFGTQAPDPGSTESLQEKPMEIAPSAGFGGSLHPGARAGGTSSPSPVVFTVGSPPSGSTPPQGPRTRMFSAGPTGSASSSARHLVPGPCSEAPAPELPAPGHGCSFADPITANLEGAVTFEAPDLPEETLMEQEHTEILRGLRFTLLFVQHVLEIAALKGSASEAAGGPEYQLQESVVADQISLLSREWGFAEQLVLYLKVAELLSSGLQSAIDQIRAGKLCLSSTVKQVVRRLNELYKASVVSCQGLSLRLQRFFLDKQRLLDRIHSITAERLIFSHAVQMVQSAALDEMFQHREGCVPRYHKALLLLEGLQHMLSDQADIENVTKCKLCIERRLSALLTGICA
ASK1 inh: inhibitors of human ASK1 kinase | Q99683 | AlphaScreen MKK6 phosphorylation by ASK1, luminescence | inhibition, % at 7.44 µM | 22,000 compounds, 0.99% hits | AID 1159602; in the data active = inhibition above about 35%
TruHits interf: counter-screen for ASK1 inhibitors: AlphaScreen optical interference | AID 1159604 | AlphaScreen TruHits beads, signal interference counterscreen | IC50, µM | 220 compounds, 20% hits | shares compounds with ASK1 inh;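 active = IC50 of 10 µM or lower in the counterscreen; inactive = IC50 above 10 µM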;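 note: loss of AlphaScreen light from TruHits beads alone with no ASK1 enzyme present; potency of signal reduction so a low IC50 flags an assay artifact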
Large screens that a line does not name were inactive (follow-up assays come after a bar, where shown).

CC(C)NC(=O)c1cccc(NC(=O)Nc2ccc(-c3cn[nH]c3)cc2)c1	none
O=C(Cc1ccc2c(c1)OCO2)Nc1cc(Nc2ccccc2-c2ncn[nH]2)c(C(F)(F)F)cn1	none
c1cc(Nc2nc(Nc3ccc(N4CCOCC4)cc3)c3ncn(-c4ccsc4)c3n2)ncn1	none
O=C1CCCN1CCCNc1nc(Nc2ccncc2)nc2c1ncn2-c1ccsc1	none
c1ccc(Oc2ccc(Nc3nc(N4CCOCC4)nc4c3ncn4-c3ccsc3)cc2)cc1	none
CN(C)C1CCN(c2cc(-c3cn[nH]c3)ccc2NC(=O)Cc2cccc(Cl)c2)CC1	none
c1cc(-n2cnc3c(Nc4ccc5c(c4)OCO5)nc(NCc4ccc5c(c4)OCO5)nc32)cs1	none
Cc1cnc(Nc2ccc3ncccc3c2)nc1Nc1ccc2c(c1)OCO2	none
c1ccc(Nc2nc(NCCN3CCOCC3)c3ncn(C4CCCCC4)c3n2)cc1	none
CC(C)NC(=O)c1cccc(NC(=O)Nc2ccc(-c3ccnc4[nH]ccc34)cc2)c1	ASK1 inh 38.6 | TruHits interf inactive
O=C(N/N=C\C=C\c1ccc(Br)cc1)c1ccc2c(c1)OCO2	none (no result: ASK1 inh)
COc1cc2nc(Nc3ccc(N4CCOCC4)cc3)nc(NCCOc3ccccc3)c2cc1OC	ASK1 inh 56.8 | TruHits interf 5.83
CN1CCN(C(=O)c2ccc(-c3nc(Nc4ccc(N5CCOCC5)cc4)c4ncn(C5CCCCC5)c4n3)cc2)CC1	none
c1ccc(CN2CCC(Nc3nccc(Nc4ccc(N5CCOCC5)cc4)n3)CC2)cc1	none
Cc1nn(C)c(C)c1-c1nccc(NCc2cccc(C(F)(F)F)c2)n1	none
COc1cc2nc(Oc3ccccc3)nc(Nc3ccc(N4CCOCC4)cc3)c2cc1OC	none
CC(C)N(CCNc1ccnc(Nc2ccc(-n3ccnc3)cc2)n1)C(C)C	none
CC(C)n1cnc2c(NC3CCN(Cc4ccccc4)CC3)nc(Nc3cccc(N(C)C)c3)nc21	ASK1 inh 35.8 | TruHits interf inactive
O=C(O)c1ccccc1Nc1ccccn1	none (no result: ASK1 inh)
COc1nc(NCc2nc3ccccc3[nH]2)nc(-c2ccc(C(N)=O)cc2)n1	none
Nc1cccc(-c2nc(NCc3ccccc3)c3[nH]cnc3n2)c1	none
COc1cc(Nc2nc(C)cc(NCc3nc4ccccc4[nH]3)n2)cc(OC)c1OC	none
Oc1ccc(CCNc2nc(N3CCN(c4ccccn4)CC3)nc3c2ncn3-c2ccsc2)cc1	ASK1 inh 38.8 | TruHits interf inactive
c1ccc(CCn2ncc(-c3ccnc(Nc4ccc(N5CCOCC5)cc4)c3)c2Nc2ccccc2)cc1	ASK1 inh 40.8 | TruHits interf inactive
CCn1c(=O)[nH]c2ncnc(-c3ccc(NC(=O)Nc4cccc(C(=O)NC(C)C)c4)cc3)c21	none
Nc1nc(Nc2ccc(N3CCOCC3)cc2)cc(Nc2ccc3c(c2)OCO3)n1	ASK1 inh 37.3 | TruHits interf inactive
Cc1nc(C)n(-c2ccc(Nc3nccc(-c4cc(F)cc(-c5cn[nH]c5C)c4)n3)cc2)n1	ASK1 inh 35.6 | TruHits interf inactive
CC(=O)Nc1ccc(Nc2nc(Nc3ccc(N4CCOCC4)cc3)nc3c2ncn3C(C)C)cc1	none
Cc1cnc(NCCCN2CCCC2=O)nc1NCCCN1CCCC1=O	none
Cc1cnc(Nc2cccc(N(C)C)c2)nc1NCCCN1CCCC1=O	none
Cc1cnc(Nc2ccc(N3CCOCC3)cc2)nc1NCc1cccnc1	none
NC(=O)c1ccc(-c2nc(NCc3cccc(C(F)(F)F)c3)c3ncn(-c4ccccc4)c3n2)cc1	ASK1 inh 38.7 | TruHits interf inactive
Cc1ccc(-c2ncn(-c3ccc(Nc4nccc(-c5cncc6ccccc56)n4)cc3)n2)cn1	ASK1 inh 37.7 | TruHits interf inactive
Cc1cnc(Nc2ccc(N3CCOCC3)cc2)nc1NCc1ccccc1	ASK1 inh 37.4 | TruHits interf inactive
CCN(CC)C(=O)C1CCCN(c2cccc(C(=O)NCCN3CCOCC3)n2)C1 (stereo not given)	none
O=C(Cn1c(CO)cnc1SCc1ccc(Cl)cc1)NC1CC1	none (no result: ASK1 inh)
O=C(CNS(=O)(=O)c1ccc([N+](=O)[O-])cc1)c1ccccc1	none (no result: ASK1 inh)
c1cc(-n2cnc3c(NC4CC4)nc(Nc4ccc(N5CCOCC5)cc4)nc32)cs1	ASK1 inh 42.7 | TruHits interf inactive
COc1ccc(CCNc2cc(C)nc(-c3ccc(N4CCOCC4)nc3)n2)cc1	none
Cc1ccc(-c2ncn(-c3ccc(Nc4nccc(-c5ccc(N)nc5)n4)cc3)n2)cn1	none
COc1c(-c2cnn(C)c2)ccc2cnc(Nc3ccc(-n4cnc(N5CCOCC5)n4)cc3)nc12	ULK1 inh 82.7, ASK1 inh 42.3 | TruHits interf inactive
COc1cc2nc(NC3CCN(Cc4ccccc4)CC3)nc(Nc3ccc(N4CCOCC4)cc3)c2cc1OC	ASK1 inh 38.6 | TruHits interf 8.26
COc1ccc(CCNC(=O)c2ccnc(Nc3cccc(N(C)C)c3)c2)cc1	ASK1 inh 40.7 | TruHits interf inactive
